Compound activity deposited in PubChem BioAssay by several laboratories.
GC-B act = GC-B (human) receptor activation. P20594. HEK293-GC-B cells, CNP EC30, cGMP TR-FRET; 0% at EC30 CNP, 100% saturating CNP. 370,000 compounds, 0.11% hits. activation, % at 10 µM;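 active = activation at 10 µM reaching about 35% in either raw or pattern-adjusted values, limit read from the data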
NPR1 activator = GC-A (human) enzyme activation | P16066 | HEK293 GC-A cells, cGMP TR-FRET, EC30 ANP; 0% at EC30 ANP, 100% saturating ANP | AID 1671463 | activation, % at 10 µM | 370,000 compounds, 0.14% hits; in the data active = activation above about 40%
Target sequence (P16066 whole entry, looked up): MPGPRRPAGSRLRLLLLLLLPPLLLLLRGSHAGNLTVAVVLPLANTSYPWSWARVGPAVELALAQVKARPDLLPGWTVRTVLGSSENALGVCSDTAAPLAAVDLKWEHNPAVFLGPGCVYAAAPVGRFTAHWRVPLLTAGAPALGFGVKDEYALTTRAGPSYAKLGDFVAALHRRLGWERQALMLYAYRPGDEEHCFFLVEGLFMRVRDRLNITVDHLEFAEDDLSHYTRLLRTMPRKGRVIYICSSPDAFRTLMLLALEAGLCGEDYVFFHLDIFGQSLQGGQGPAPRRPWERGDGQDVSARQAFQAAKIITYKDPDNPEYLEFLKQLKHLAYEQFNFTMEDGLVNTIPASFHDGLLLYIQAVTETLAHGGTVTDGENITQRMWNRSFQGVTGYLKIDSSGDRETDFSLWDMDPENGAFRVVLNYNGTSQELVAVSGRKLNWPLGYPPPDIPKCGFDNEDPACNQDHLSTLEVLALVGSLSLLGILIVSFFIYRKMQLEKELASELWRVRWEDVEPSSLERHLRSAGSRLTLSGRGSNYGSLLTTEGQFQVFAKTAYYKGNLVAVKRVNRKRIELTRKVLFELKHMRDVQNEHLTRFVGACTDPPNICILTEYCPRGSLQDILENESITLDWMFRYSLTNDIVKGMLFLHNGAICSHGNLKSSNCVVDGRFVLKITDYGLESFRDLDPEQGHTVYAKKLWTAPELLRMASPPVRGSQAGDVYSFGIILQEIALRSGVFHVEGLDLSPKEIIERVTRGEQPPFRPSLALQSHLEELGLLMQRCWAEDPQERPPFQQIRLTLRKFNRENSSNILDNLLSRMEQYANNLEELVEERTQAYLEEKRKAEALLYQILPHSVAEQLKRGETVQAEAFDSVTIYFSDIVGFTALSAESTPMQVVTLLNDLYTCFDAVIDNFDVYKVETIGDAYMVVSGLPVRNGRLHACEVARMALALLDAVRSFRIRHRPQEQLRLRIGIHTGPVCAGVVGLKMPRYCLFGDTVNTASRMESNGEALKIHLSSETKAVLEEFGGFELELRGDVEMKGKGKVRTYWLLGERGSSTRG
HSF1 inh = HSF1 inhibition; NIH3T3-HGL HSE-luciferase, MG132-induced, luminescence 8 h; hits give low values; activity change, negative = inhibition, % at 7.5 µM (by protocol); 300,000 compounds, 0.77% hits; AID 2098;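 active = more than half of replicate wells show activity change below -50%, luminescence cut by over half; inconclusive = some wells, but at most half, below -50%; inactive = no replicate well below -50%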;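 note: luciferase reports HSF-1 transcriptional activity via heat shock element; 0% = median of DMSO wells and -100% = zero luminescence signal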
Dyrk1A ADPGlo = Dyrk1A (rat) kinase inhibition. Q63470. ADP-Glo luminescence, NFATc1 peptide. inhibition, % at 12.5 µM. 310,000 compounds, 0.43% hits. AID 504441; in the data active = inhibition above about 50%;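 note: plate controls were vehicle with enzyme for no effect and no enzyme for full effect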
HSF-1 act = increases HSF-1 driven luciferase reporter signal; NIH3T3-HGL HSF-1 luciferase reporter, MG132, 8 h; 100% = twice DMSO control signal; activation, % at 9 µM; 300,000 compounds, 1.7% hits;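 active = mean replicate activation of at least 50% with a set share of replicates each reaching 50%; inconclusive = only one of those two conditions met; inactive = mean below 50% and too few replicates reaching it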;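 note: 0% = median of the neutral control wells and 100% = twice that signal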
aDG glyco act = alpha-DG glycosylation activation. activation, % at 10 µM. 360,000 compounds, 0.22% hits. AID 624168. Pro5-aDG cells, alpha-DG glycosylation AlphaScreen (IIH6); 0% Pro5, 100% B10-LARGE cell signal;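 active = activation of at least 8% versus controls, or a plate z-score of at least 8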;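 note: Pro5 are CHO cells carrying HIG-tagged alpha-DG that lacks glycosylation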
Starred values were filed as active, the others as inactive; ? = inconclusive; · = no result given. The list is not random: actives were taken first. Their share in the collection is about 2.5%.

SMILES	GC-B act	NPR1 activator	HSF1 inh	Dyrk1A ADPGlo	HSF-1 act	aDG glyco act
CCn1c(SCC(=O)Nc2ccc(S(=O)(=O)Nc3cc(C)nc(C)n3)cc2)nc2sc(C)c(C)c2c1=O	-2.1	3.4	·	·	·	·
CCOC(=O)N1CCN(S(=O)(=O)c2cccs2)CC1	2.4	2.7	-9.1	2.5	-17.8	-0.2
CC(=O)N(c1ccccc1)c1nnc(-c2cnc(C)cn2)s1	-2.5	5.0	17.6	-8.4	54.5*	-0.2
CC1CCN(c2nc3ccc(C(=O)O)cc3s2)CC1	5.1	1.1	-83.1*	10.4	-84.8	-0.1
O=C(N/N=C/c1ccoc1)c1cc(O)cc(O)c1	0.3	-0.3	-2.7	-0.3	10.0	0.8
Cc1ccccc1CNC(=O)c1ccc2nc(N3CCOCC3)sc2c1	3.5	4.5	3.7	-0.4	8.6	0.4
Cc1nc(C)c(-c2ccc(SCc3ccc([N+](=O)[O-])cc3)nn2)s1	0.1	0.6	27.7	-2.2	52.3*	0.1
CC(C)(C)C(=O)Nc1nnc(SCC(=O)Nc2ccc3c(c2)OCO3)s1	7.0	-0.8	-0.7	-1.2	-15.8	0.2
S=C(N/N=C/c1cccs1)NC1CC2CCC1C2 (stereo unspecified)	4.7	-1.3	29.9	·	64.4*	-0.3
Cc1ccc(/C=C2/NC(=O)N(Cc3ccccc3F)C2=O)o1	42.1*	60.2*	6.8	-1.0	28.4	-0.2
COc1ccc(-n2cc(CNCCc3nc(C)cc(C)n3)c(-c3ccccc3Cl)n2)cc1	-10.7	-6.0	12.0	-3.1	32.4	0.6
CC1CC(C)(C)N(C(=O)NC2CCCCC2)c2ccccc21 (stereo unspecified)	2.4	3.2	11.2	6.4	56.5*	-0.1
COc1ccc(C(=S)Nc2ccc(C)cc2)cc1	6.7	0.9	29.5	6.0	63.1*	0.3
O=C(NC(=S)N1CCN(c2ccc(F)cc2)CC1)c1cccs1	0.4	-1.6	38.0	-0.6	103.5*	0.9
Cc1c(NC(=O)CSc2nnc3c4ccccc4n(CCc4ccccc4)c3n2)c(=O)n(-c2ccccc2)n1C	-2.7	-2.2	66.1	2.5	87.8*	0.3
COc1ccc(/C(O)=C2\C(=O)C(=O)N(CCN(C)C)C2c2cccc(OC)c2OC)cc1 (stereo unspecified)	2.6	1.3	-8.4	5.6	-2.2	-0.2
Fc1ccc(-n2cc(CNCCc3ccccn3)c(-c3ccccc3Cl)n2)cc1	-0.8	-9.3	-52.5*	-5.2	-65.5	0.4
CCN1/C(=C/C=C/c2oc3ccc4ccccc4c3[n+]2CC)Oc2ccc3ccccc3c21	·	·	238.0	·	300.3*	·
COC(=O)Cn1c(=O)c2c(nc3n2CC(C)CN3CCc2ccccc2)n(C)c1=O (stereo unspecified)	5.0	7.2	18.0	-3.3	63.1*	0.0
CN(N=Nc1cccc([N+](=O)[O-])c1)c1ccccc1	4.7	1.4	10.7	2.7	18.6	-0.2
O=C(CSc1ncnc2c1nnn2Cc1ccccc1)NC1CCCC1	2.1	5.5	40.2	-3.2	57.8*	-0.3
COc1ccc(C2Nc3ccccc3C(=O)N2Cc2ccco2)cc1COc1ccc(NC(C)=O)cc1 (stereo unspecified)	-14.5	-17.6	37.3	-1.7	58.0*	0.0
Cc1ccc(S(=O)(=O)NCCOc2nc(N3CCOCC3)nc(N3CCOCC3)n2)cc1	-0.8	-0.6	22.2	0.8	57.8*	-0.3
COc1cc(/C=C2\CCC/C(=C\c3ccc(O)c(OC)c3)C2=O)ccc1O	1.0	-6.5	81.1	12.8	113.7*	0.2
CCOC(=O)C1CCN(Cc2cc(Cl)c3ccccc3c2O)CC1	·	·	78.1	1.2	97.4*	-0.1
SMILES	GC-B act	NPR1 activator	HSF1 inh	Dyrk1A ADPGlo	HSF-1 act	aDG glyco act
CCOc1cc(/C=C2/C(=O)ON=C2C)ccc1OCc1ccccc1	36.9*	43.0*	3.2	·	-4.6	·
COc1ccc(C(=O)C2CCCN(C(=O)c3cccc(N4CCCC4=O)c3)C2)cc1OC (stereo unspecified)	-0.1	-5.2	14.6	-5.3	?	-0.1
C/C=C/C(=O)OCC(=O)Nc1ccc(C)c(S(=O)(=O)N(C)C)c1	0.7	1.8	-0.6	0.3	22.3	-0.2
Cc1ccc(NC(=O)N2CCCc3ccccc32)cc1	5.2	2.1	5.5	·	39.6	-0.1
c1ccc(-c2cc3nccc(-c4ccccn4)n3n2)cc1	0.6	-1.1	0.0	32.7	2.8	-0.1
CC1(C)CC2CC(C)(CN2C(=O)CCCN2C(=O)c3ccccc3C2=O)C1 (stereo unspecified)	-1.6	3.4	-56.6*	-4.1	-68.6	0.2
CCOC(=O)CC(NS(=O)(=O)c1ccc2[nH]cc(C(=O)O)c(=O)c2c1)c1ccc(OCC)c(OC)c1 (stereo unspecified)	-1.4	1.6	44.8	1.5	88.1*	0.0
COc1cc(C2CC(c3cccnc3)=NN2c2ccc(F)cc2)cc(OC)c1OC (stereo unspecified)	-10.2	1.5	50.5	29.5	64.8*	2.0
COc1ccccc1NC(=O)N(Cc1ccco1)Cc1cc2ccc(C)c(C)c2[nH]c1=O	5.7	-1.2	79.1	3.4	107.5*	0.2
C=CCOC(=O)C1=C(C)OC(N)=C(C#N)C1c1ccc2c(c1)OCO2 (stereo unspecified)	-2.9	-8.7	1.0	10.5	13.5	-0.2
CCOc1ccc(OCCn2nnc3ccccc3c2=O)cc1	-1.5	2.4	45.6	-5.3	83.4*	0.1
CCOc1ccccc1Nc1nnc(SCc2nnc(-c3cc(OC)c(OC)c(OC)c3)o2)s1	-4.5	-6.6	-73.9*	-4.3	-80.9	-0.5
Cc1ccc(S(=O)(=O)N(C)C[C@H]2Oc3cc(C#CC4CCCC4)ccc3S(=O)(=O)N([C@H](C)CO)C[C@H]2C)cc1	1.7	-2.5	·	·	·	-0.2
COc1ccc(/C(N)=N/OC(=O)CCc2ccccc2)cc1	3.8	4.5	34.4	4.2	54.7*	-0.2
CC(=O)N1CCN=C1SCc1ccc(C(F)(F)F)cc1	11.2	1.1	-1.1	1.9	6.6	-0.1
CCOC(=O)Nc1ccc2c(c1)N(C(=O)CN(CC)CC)c1ccccc1CC2	-2.4	-8.8	-17.9	10.1	-34.6	-0.1
CCOc1ccc(/C=N/NC(=O)c2ccc(Cn3cc(Br)cn3)o2)cc1	1.4	2.4	-0.9	-5.3	5.3	0.0
Cc1cc(C)c(C(CC(=O)c2cccs2)C(C#N)C#N)c(C)c1 (stereo unspecified)	-7.6	-15.7	84.7	-4.9	122.5*	0.1
O=C1COc2ccc(S(=O)(=O)N3CCC(C(=O)NCc4ccc(F)cc4)CC3)cc2N1	5.1	0.5	-6.2	-5.5	0.1	0.1
O=C(N/N=C/c1ccc(Cl)cc1Cl)c1cccc(F)c1	-3.9	-3.5	28.7	25.0	55.6*	0.0
CCOC(=O)c1sc(NC(=O)Nc2ccccc2)cc1C	0.4	-6.9	28.2	8.2	82.1*	2.1
COc1cc(OC)cc(C(=O)NNc2nc3cc4c(cc3s2)OCO4)c1	1.7	-0.6	18.3	1.6	23.2	0.3
CC1CCCN(CCC(=O)c2ccccc2)C1 (stereo unspecified)	-1.3	66.7*	·	-6.6	·	0.3
